# Screening results: PubChem BioAssay, National Center for Advancing Translational Sciences (NCATS)
# KAT2A inh: GCN5L2 (KAT2A) acetyltransferase inhibition | Q92830 | GCN5L2 HAT assay, ThioGlo1 CoA-SH fluorescence | Potency, µM (doses to about 58.9 µM), for the others: at the highest dose activity change, negative = inhibition, most hits filed as inhibitors | actives 0.21% (n = 390,000) | AID 504327; note: potency is the fitted concentration of half-maximal effect
#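 ThioGlo1-coupled HAT assay: 20nM GCN5L2, 70uM acetyl-CoA, 75uM H3(1-25) peptide, pH 7.5. Fluorescence read at 340/540nm at start and after 20 min at room temperature.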
# PLK1 PBD inh: inhibitors of human PLK1 polo-box domain binding | P53350 | Plk1 PBD binding of FITC phosphopeptide, fluorescence polarization | Potency, µM, inactives show max response, negative = inhibition, actives largely listed as inhibitors | actives 2.8% (n = 360,000) | AID 720504; note: potency is the fitted concentration of half-maximal effect; series mostly up to about 57 µM; nearly all actives have a fitted effect of over 65% in size
# GLS inh: inhibitors of human glutaminase (GLS); GLS enzymatic activity, qHTS titration; Potency, µM (series often up to 45.5 µM), for the others: top-dose activity change, negative = inhibition, most hits filed as inhibitors; actives 0.21% (n = 410,000); AID 624170; note: potency is the fitted concentration of half-maximal effect
#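 Coupled fluorescence readout: glutamate oxidase/HRP/Amplex Red detect glutamate formed by hKGA from L-glutamine (1 mM solution added). Buffer 45 mM KH2PO4 pH 8.2, 0.02% Tween-20; reads at t0 and 30 min RT.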
# PI4K2A inh: PI4K2A (human) kinase inhibition | Q9BTU6 | purified PI4K2A, ADP-Glo luminescence, 1 h; stronger effect = lower value | activity change, negative = inhibition, % at 76.9 µM | actives 0.13% (n = 420,000); in the data active = activity change below about -50%; inconclusive = mostly about -30% to -49%;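 note: -100% = wells without enzyme as full effect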
# Target sequence (Q9BTU6 whole entry, looked up): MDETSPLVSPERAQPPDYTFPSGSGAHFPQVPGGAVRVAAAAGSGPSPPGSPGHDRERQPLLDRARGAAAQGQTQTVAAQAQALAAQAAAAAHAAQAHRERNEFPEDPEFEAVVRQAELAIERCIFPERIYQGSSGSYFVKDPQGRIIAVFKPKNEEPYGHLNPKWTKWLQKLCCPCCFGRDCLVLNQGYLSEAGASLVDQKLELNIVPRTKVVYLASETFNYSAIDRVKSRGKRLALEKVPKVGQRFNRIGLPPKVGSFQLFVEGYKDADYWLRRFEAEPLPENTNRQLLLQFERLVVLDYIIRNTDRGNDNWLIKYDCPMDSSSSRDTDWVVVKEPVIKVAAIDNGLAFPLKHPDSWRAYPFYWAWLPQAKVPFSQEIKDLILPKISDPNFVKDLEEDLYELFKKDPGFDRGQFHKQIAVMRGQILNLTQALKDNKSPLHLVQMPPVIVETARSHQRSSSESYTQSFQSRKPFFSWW
#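 PI4K2A activity was measured by ADP-Glo luminescence: enzyme (4 ug/mL stock) and phosphatidylinositol (1.2 mM stock) in Tris pH 7.5/MgCl2/EGTA/Triton X-100 buffer were reacted with ATP (300 microM stock) for one hour at ambient temperature.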
# VDR inhibitor: inhibitors of human vitamin D receptor | AID 504847 | P11473 | Potency, µM, inactives show max response, negative = inhibition, most hits filed as inhibitors | actives 0.93% (n = 400,000) | VDR-SRC2-3 peptide fluorescence polarization, 2 h; note: potency is the fitted concentration of half-maximal effect
#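 Signal is fluorescence polarization, reporting how far test compounds block the interaction of VDR with the SRC2-3 coregulator peptide after a 2 h room-temperature incubation.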
# * marks the source's active call; other numbers are inactive results; ? = inconclusive; . = not tested or not shown; [ ] = another dose, or the depositor's remark. Compounds with a hit are over-represented: about 3.1% of the library has one in this group of screens. Unless noted, calls come from the whole dose curve; as a rule, active = well fitted curve in the direction sought with a large enough effect; inconclusive = small, poorly fitted or top-dose-only effect, or another doubt; inactive = no such curve, though single readings can be large; an effect the other way counts as inactive or inconclusive. Unless noted, % is set by controls: 0 for no effect and ±100 for the full control effect.
SMILES,KAT2A inh,PLK1 PBD inh,GLS inh,PI4K2A inh,VDR inhibitor
Cc1[nH]n(-c2ccccc2)c(=O)c1C(C[N+](=O)[O-])c1ccc(F)cc1 (stereo unspecified),-4.7%,?,17.6%,-4.5,?
CN(C)c1ccc(-c2nc3ccccc3n2C)cc1,-7.0%,26.7µM*,49.6%,?,0.1%
CC(=O)n1cc(N(C(=O)CCl)c2ccccc2)c2ccccc21,0.2%,-10.5%,-13.1%,21.2,?
C/C(=N/NC(=O)CNC(=O)C1COc2ccccc2O1)c1ccc2c(c1)OCCO2 (stereo unspecified),-5.5%,-12.0%,5.2%,0.7,-1.6%
Cc1ccccc1-c1nc(-c2cccnc2)no1,1.5%,0.9%,-0.8%,-1.8,-3.5%
COc1cc(OC)c(NC(=O)CN2C(=O)CCn3nc(-c4cccn4C)cc32)cc1Cl,?,.,-1.8%,-1.4,6.4%
O=C(O)CN1C(=O)/C(=C\c2ccccc2OCc2ccccc2)SC1=S,.,?,-2.6%,-7.8,.
Cc1[nH]c(C)c(S(=O)(=O)Nc2ccccc2Cl)c1C(=O)N1CCCC1,-2.3%,-18.6%,-13.0%,0.3,-4.9%
Cc1ccc(/C=C/C(=O)O)cc1S(=O)(=O)Nc1ccc(C(=O)O)cc1,0.4%,26.7µM*,3.4%,-0.5,-7.9%
COc1cccc(CNC(=O)C2Cc3ccccc3CN2C(C)=O)c1 (stereo unspecified),-2.8%,29.9µM*,-1.1%,-1.6,?
Cc1nc(NC(=O)C2CCCC2)sc1Cc1ccc2c(c1)OCO2,-10.5%,-2.4%,1.0%,-0.5,15.4%
CN1C(=O)C[C@@](C#N)(C(=O)NCC(F)(F)F)[C@H]1c1ccccc1,.,.,.,-2.3,.
COc1ccccc1NS(=O)(=O)c1cccc(-n2c(O)c(C=Nc3ccccc3C(=O)O)c3ccccc3c2=O)c1,?,29.9µM*,-11.8%,-0.1,-18.1%
CC(C)C[C@H](NC(=O)C1CC(=O)N(c2ccc(F)cc2)C1)C(=O)N1CCCCC1 (stereo partly specified),4.3%,-2.4%,-3.3%,-4.0,-2.8%
OC1C2COC(O2)[C@H](O)C1O (stereo partly specified),4.9%,.,.,.,0.9%
CN(C)CCC(=O)C(Cc1ccccc1)c1ccccc1 (stereo unspecified),.,4.74µM*,28.4%,30.3,44.7µM*
CCOC(=O)c1ccc(N2CCN(c3cc(C)ccc3C)CC2)c(NC(=O)Nc2ccc(Cl)cc2)c1,-9.0%,.,2.5%,0.7,10.8%
CC(=O)Nc1ccc(SCC(=O)Nc2oc(C)c3c(C)n[nH]c(=O)c23)cc1,-0.6%,18.9µM*,68.6%,-5.9,-11.0%
c1ccc(Nc2c3c(nc4ccccc24)CCC3)cc1,-4.8%,2.9%,-8.9%,-7.9,-0.5%
COc1ccc(Cl)cc1C(=O)Nc1ccc(NC(C)=O)cc1,6.9%,5.2%,-9.3%,-1.2,5.4%
C[C@H](Oc1ccccc1)C(=O)N[C@@H]1C(=O)N2[C@@H]1SC(C)(C)[C@@H]2C(=O)O,-16.3%[21.4 µM],.,-3.4%[20 µM],.,1.3%
S=C(c1ccc2c(c1)OCO2)N1CCN(c2cccc(Cl)c2)CC1,.,9.47µM*,-13.1%,-3.4,?
CCOP(=O)(OCC)C(C#N)=C1SCN(c2ccc(Cl)cc2)CS1,-24.5%,26.7µM*,50.8%,-3.0,?
CSc1ccc(CNC(=O)C(C)n2nc(C)c3c(C)n(-c4ccccc4)nc3c2=O)cc1 (stereo unspecified),-3.3%,21.2µM*,0.6%,-2.9,-21.4%
Cc1cccc(NC(=O)CSc2nnc(SCc3ccc(Cl)cc3)s2)c1,.,.,.,2.3,.
SMILES,KAT2A inh,PLK1 PBD inh,GLS inh,PI4K2A inh,VDR inhibitor
Cc1ccc(NC(=O)CC(C)S(=O)(=O)c2ccc3c(c2)NC(=O)CO3)cc1C (stereo unspecified),-5.8%,23.8µM*,1.2%,-2.2,-2.3%
CCOc1ccc(Oc2nc(Nc3ccc(C)cc3)nc(N(C)C)n2)nn1,-5.1%,21.2µM*,-10.5%,-1.1,-10.9%
CCn1c(N)c(C(N)=O)sc1=S,-6.1%,26.7µM*,1.1%,-2.7,6.9%
C=C1C(=O)OC2CC1C(OC(C)=O)CC(C)=CCCC(C)=CCC[C@@]2(C)O (stereo partly specified),-9.8%,.,.,.,35.5µM*
CC1CCC(C(=O)NC(C(=O)OCC(=O)c2ccc(Br)cc2)C(C)C)CC1 (stereo unspecified),-2.7%,.,-14.9%,-6.8,-19.2%
NC(=O)CCC(NS(=O)(=O)c1ccc(Cl)cc1)C(=O)NCc1ccc(Cl)cc1 (stereo unspecified),2.1%,-2.2%,-3.1%,-3.0,-0.8%
C=CCN1[C@H](C#N)[C@@H](c2ccc(C#Cc3cccc(OC)c3)cc2)[C@H]1CO,.,.,.,-17.8,.
O=C(Nc1ccccc1)/C(=C/c1ccc2c(c1)OCO2)NC(=O)c1ccco1,-1.6%,-11.8%,-7.2%,6.4,-6.2%
O=C(COC(=O)Cc1ccsc1)Nc1cccc(F)c1,-3.7%,-5.7%,-0.9%,-6.8,89.1µM*
Cc1nn(-c2ccccc2)c2c1C(c1ccccc1)C(C#N)=C(N)O2 (stereo unspecified),-26.2%,26.7µM*,-7.7%,0.6,-13.9%
CCOC(=O)C(C)Sc1nc(=O)n2ccccc2n1 (stereo unspecified),0.1%,23.8µM*,0.0%,1.2,-12.9%
O=C(Nc1ccc2c(c1)CCCN2C(=O)c1cccs1)c1cccc(F)c1,-4.7%,?,1.3%,-0.3,-16.4%
Cc1cc(-n2c(C)cc(C(=O)CN3C(=O)C(=O)N(C)C3=O)c2C)no1,-0.6%,-10.7%,0.1%,1.5,1.7%
C=CCOc1ccc(/C=C2\SC(=S)N(NS(=O)(=O)c3ccccc3)C2=O)cc1,-12.3%,21.2µM*,17.8%,-4.4,?
COc1cc(CNc2ccc(S(N)(=O)=O)cc2)ccc1OCc1ccccc1F,.,0.6%,11.2%,3.0,9.3%
CCOc1cc(/C=C2\COc3ccccc3C2=O)ccc1OCC(=O)N(C)C,-10.2%,-10.3%,1.5%,-4.0,50.1µM*
O=C(NCc1ccco1)c1cc2c(s1)CSC2,?,13.4µM*,-0.7%,-24.6,?
Cc1ccccc1CNC(=O)CN1C(=O)CCCc2ccccc21,-10.4%,.,2.8%,-4.2,3.8%
Cc1ccc(-n2c(=S)[nH]c3sc4c(c3c2=O)CCc2ccccc2-4)cc1,0.8%,29.9µM*,10.8%,-1.8,-20.3%
COCCn1c(=NC(=O)CSCC(=O)Nc2cc(C)on2)sc2cc(C(=O)OC)ccc21,-1.3%,26.7µM*,16.8%,1.7,-19.0%
O=C(Nc1ccc2c(c1)CCCN2C(=O)c1cccs1)c1ccccc1,-4.6%,21.2µM*,40.2%,8.3,-23.6%
CCOC(=O)C(=CNNc1cccc(Cl)c1)C(=O)OCC,-9.3%,9.47µM*,?,7.7,?
